This is a sample that favours compounds with a hit; in the whole collection about 2.5% have one here.
ABCB6 inh MLPCN: blocks the human ABCB6 transporter; Q9NP58; K562-ABCB6 porphyrin accumulation, flow cytometry, 1 h; hits give low values; fluorescence ratio to DMSO, % at 10 µM; hit rate 0.19% among 360,000; AID 602162;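 active = fluorescence ratio to DMSO below 75%, the collection mean minus 3 SD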;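 note: signal is porphyrin accumulated inside mitochondria; 100% equals median channel fluorescence of DMSO control wells; lower ratio means ABCB6 inhibition with less porphyrin fluorescence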
Target sequence (Q9NP58 whole entry, looked up): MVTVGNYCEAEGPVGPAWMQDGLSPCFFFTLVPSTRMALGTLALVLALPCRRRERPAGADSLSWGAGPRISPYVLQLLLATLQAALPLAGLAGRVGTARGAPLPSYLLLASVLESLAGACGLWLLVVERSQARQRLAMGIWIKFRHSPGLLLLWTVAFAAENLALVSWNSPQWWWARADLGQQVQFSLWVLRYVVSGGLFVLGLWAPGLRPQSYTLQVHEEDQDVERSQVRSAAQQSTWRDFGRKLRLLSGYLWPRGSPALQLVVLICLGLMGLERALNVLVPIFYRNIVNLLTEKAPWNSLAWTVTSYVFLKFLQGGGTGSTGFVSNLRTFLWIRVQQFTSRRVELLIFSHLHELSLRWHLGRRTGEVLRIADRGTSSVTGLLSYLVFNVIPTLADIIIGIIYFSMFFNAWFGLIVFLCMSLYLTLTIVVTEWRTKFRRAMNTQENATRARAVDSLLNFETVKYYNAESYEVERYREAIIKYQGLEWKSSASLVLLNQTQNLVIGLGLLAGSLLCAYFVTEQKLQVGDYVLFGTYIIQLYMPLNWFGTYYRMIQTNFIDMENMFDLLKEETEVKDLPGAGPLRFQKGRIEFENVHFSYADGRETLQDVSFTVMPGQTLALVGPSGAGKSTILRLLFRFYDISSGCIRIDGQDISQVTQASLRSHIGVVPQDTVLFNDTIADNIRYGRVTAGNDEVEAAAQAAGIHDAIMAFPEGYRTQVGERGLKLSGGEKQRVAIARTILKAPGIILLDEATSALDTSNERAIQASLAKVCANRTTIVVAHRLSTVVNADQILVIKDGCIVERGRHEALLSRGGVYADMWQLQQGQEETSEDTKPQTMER
PG9 binder: PG9 antibody binding by small molecule. TR-FRET gp120-PG9 antibody binding. inhibition, % at 6.7 µM. hit rate 0.43% among 360,000; in the data active = inhibition above about 8.5%
Granule exo inh: blocks lytic granule exocytosis; hit rate 0.66% among 360,000; inhibition, % at 10 µM; TALL-104 LAMP-1 surface exposure, flow cytometry; cells stimulated with thapsigargin and PMA; AID 651702;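 active = inhibition above about 55%, limit read from the data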
rCAG binder: molecules binding r(CAG) RNA repeats | r(CAG) RNA repeat, TO-PRO-1 dye displacement fluorescence | inhibition, % at 3 µM | hit rate 1.3% among 370,000 | AID 651821;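 active = inhibition above the plate cutoff, the mean of all test compounds on that plate plus 3 SD, cut at about 35% in these data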;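 note: 0% = DMSO alone and 100% = 100 µM mitoxantrone as full dye displacement; higher means more dye released from RNA so lower well fluorescence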
rCAG bind conf: r(CAG) RNA repeat binding, confirmation; hit rate 70% among 4,300; TO-PRO-1 dye displacement fluorescence; inhibition, % at 3 µM; AID 652065; shares compounds with rCAG binder;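 active = inhibition above a per-plate cutoff, the mean inhibition of sample wells plus 3 SD, cut at about 35% in these data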;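 note: loss of TO-PRO-1 fluorescence as compound displaces dye from 1x1 AA loop RNA; 0% = DMSO only wells and 100% = 100 µM mitoxantrone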
DNA CAG counter: DNA CAG dye complex inhibition counter-screen. shares compounds with rCAG binder. d(CAG) DNA oligo TO-PRO-1 dye displacement, fluorescence. inhibition, % at 3 µM. hit rate 94% among 4,300;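 active = inhibition above its plate's cutoff, the mean test-well inhibition plus 3 SD, cut at about 4.8% in these data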;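 note: 0% = DNA dye mix with DMSO and 100% = 100 µM mitoxantrone; hits displace the dye from DNA and so lower well fluorescence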
Active calls of the source: *.

What do the screens show for `COc1ccc(-c2nc(-c3cccs3)no2)cc1`?
ABCB6 inh MLPCN: 101; PG9 binder: 0; Granule exo inh: -2; rCAG binder: 0

How did COC(=O)c1cc2c(c3c4cc(OC)ccc4n(S(=O)(=O)c4ccc(F)cc4)c13)C(=O)N(C)C2 do in these assays?
PG9 binder: 1; rCAG binder: 14

Results for O=C(O)CCCN1C(=O)/C(=C/c2cn(-c3ccccc3)nc2-c2cccs2)SC1=S ?
ABCB6 inh MLPCN: 110; PG9 binder: 1; Granule exo inh: 0; rCAG binder: 64*; rCAG bind conf: 82*; DNA CAG counter: 44*

How did COc1cc2nc(NC(=O)c3ccccc3)[nH]c(=O)c2cc1OC do in these assays?
ABCB6 inh MLPCN: 101; PG9 binder: 2; Granule exo inh: -3; rCAG binder: 2

How did Cc1nc(NS(=O)(=O)c2ccccc2)sc1C(=O)N/N=C/c1ccccc1 do in these assays?
ABCB6 inh MLPCN: 98; PG9 binder: 0; Granule exo inh: -4; rCAG binder: 69*; rCAG bind conf: 43*; DNA CAG counter: 11*

What do the screens show for `NC(Cc1ccc(F)cc1)c1csc(Nc2ccc(C(=O)c3ccccc3)cc2)n1` (stereo unspecified)?
ABCB6 inh MLPCN: 95; PG9 binder: 1; Granule exo inh: 27; rCAG binder: 11

What do the screens show for `CC1(C(=O)NS(=O)(=O)c2ccc3ccccc3c2)CCN1C(=O)Cc1ccc(Cl)cc1Cl` (stereo unspecified)?
ABCB6 inh MLPCN: 97; PG9 binder: 0; Granule exo inh: -4; rCAG binder: 52*; rCAG bind conf: 54*; DNA CAG counter: 18*

Results for COC(=O)COc1ccc(C2Nc3c(Cl)ccc(C(=O)O)c3C3C=CCC32)cc1 (stereo unspecified) ?
ABCB6 inh MLPCN: 96; PG9 binder: -9; Granule exo inh: 3; rCAG binder: 76*; rCAG bind conf: 49*; DNA CAG counter: 17*

What do the screens show for `COc1ccc(C(=O)NC(=S)Nc2ccc(S(=O)(=O)Nc3cc(OC)nc(OC)n3)cc2)cc1`?
ABCB6 inh MLPCN: 97; PG9 binder: 0; Granule exo inh: 6; rCAG binder: 58*; rCAG bind conf: 55*; DNA CAG counter: 20*

What do the screens show for `O=C(/C=C/c1ccc(O)c(O)c1)c1ccc(S(=O)(=O)N2CCCCCC2)cc1`?
ABCB6 inh MLPCN: 100; PG9 binder: -2; Granule exo inh: -3; rCAG binder: 46*; rCAG bind conf: 48*; DNA CAG counter: 26*

Results for O=C(c1ccccc1)N1CCC2CCN(S(=O)(=O)c3ccccc3)CC21 (stereo unspecified) ?
PG9 binder: 2; rCAG binder: 1

What do the screens show for `Cc1cc(Cl)c2oc(C(=O)N(C)Cc3ccon3)c(C)c2c1`?
ABCB6 inh MLPCN: 94; PG9 binder: -1; Granule exo inh: -6; rCAG binder: 0

What do the screens show for `O=[N+]([O-])c1ccccc1OCCCOc1cccc2cccnc12`?
ABCB6 inh MLPCN: 97; PG9 binder: 1; Granule exo inh: 1; rCAG binder: 3

Results for COc1cccc(NCc2cc(=O)oc3cc(C)c(C(C)C)cc23)c1 ?
ABCB6 inh MLPCN: 99; PG9 binder: -1; Granule exo inh: 12; rCAG binder: 9

How did Cc1oc2c(cc(NS(=O)(=O)c3ccc4c5c(cccc35)C(=O)N4)c3ccccc32)c1C(=O)OC(C)C do in these assays?
ABCB6 inh MLPCN: 107; PG9 binder: 2; Granule exo inh: -1; rCAG binder: 37*; rCAG bind conf: 38*; DNA CAG counter: 17*

How did CC(/C=C/c1ccco1)=N\NC(=O)c1cc(Cl)ccc1O do in these assays?
ABCB6 inh MLPCN: 103; PG9 binder: -2; Granule exo inh: -2; rCAG binder: 49*; rCAG bind conf: 37*; DNA CAG counter: 16*

Results for COc1ccc(C2=NOC(Cn3nc(-c4ccccc4C)cc3C(=O)O)C2)cc1 (stereo unspecified) ?
ABCB6 inh MLPCN: 94; PG9 binder: -2; Granule exo inh: 4; rCAG binder: 39*; rCAG bind conf: 19; DNA CAG counter: 5.0*

High-throughput results: PubChem BioAssay, several laboratories
